Experimental data from PubChem BioAssay (EPA / NIEHS).
Results filed as inconclusive are left out. The source made the active and inactive calls. How the source made its calls: active means hit-call score of the fitted dose curve at least 0.9, where 1 is the maximum; inconclusive means response in the unintended direction; inactive means score below 0.9.

Experiment: ATG_GAL4_TRANS: Attagene TRANS-FACTORIAL HepG2 Assay for GAL4 (Internal Marker) (AID 2282976)
Settings: HepG2 Attagene TRANS GAL4 internal marker reporter
Method: ATG_TRANS is a cell-based, multiplexed-readout assay that uses HepG2, a human liver cell line, with measurements taken at 24 hours after chemical dosing in a 24-well plate.ATG_GAL4_TRANS is one of 30 assay component(s) measured or calculated from the ATG_TRANS assay. It is designed to make measurements of mRNA induction, a form of inducible reporter, as detected with fluorescence intensity signals by Reverse transcription polymerase chain reaction (RT-PCR) and Capillary electrophoresis technology.Data from the assay component ATG_GAL4_TRANS was analyzed into 1 assay endpoint. This assay endpoint, ATG_GAL4_TRANS, was analyzed in the positive analysis fitting direction relative to DMSO as the negative control and baseline of activity. Using a type of inducible reporter, measures of mRNA for gain-of-signal activity can be used to understand the background control at the transcription factor-level as they relate to the gene . Furthermore, this assay endpoint can be referred to as a secondary readout, because this assay has produced multiple assay endpoints where this one serves a background control function. To generalize the intended target to other relatable targets, this assay endpoint is annotated to the background measurement intended target family, where the subfamily is baseline control.
Human liver HepG2 cells are transiently transfected with multiple reporter transcription units (MRTUs) in 6-well plates using FuGene 6 reagent (Roche; 3 ml FuGene/1 mg DNA). The MRTU constructs are regulated by a cis-regulating element (promoter). […] A major difference between the CIS and TRANS system is that in CIS activities of endogenous TFs are measured, whereas the TRANS assay evaluates changes in activities of exogenous, chimeric NR-Gal4 proteins. […] At the end of 24 hour incubation, total RNA was isolated using TriZol reagent (Invitrogen). The isolated RNA is then reverse-transcribed using oligo(dT) primer and Mo-MLV reverse transcriptase (Invitrogen) with DNAse I (Ambion) treatment for 30 min. The one-tenth of the produced cDNA was amplified by PCR using Taq DNA polymerase (Invitrogen) and two reporter sequence-specific primers. The PCR products were fluorescently labeled by primer extension with 6-arboxyfluorescein (6-FAM) 5'-labeled reporter sequence-specific primer (2 min at 95 C, 20 s at 68 C and 10 min at 72 C) and these products were digested with 5U of HpaI (New England Biolabs) for 2h at 37 C. The fragments were purified using Qiaquick PCR columns (Qiagen), analyzed on an ABI 3130xL genetic analyzer (Applied Biosystems) with peak positions identified by using a set of X-rhodamine (ROX)-labeled MapMarker1000 molecular weight standards (BioVentures). The raw capillary electrophoresis data was processed using Attagraph software (Attagene).

SMILES | outcome
CC(=O)CCC=C(C)C | inactive
CCCCCCCCCCCCc1ccc(O)cc1 | inactive
CCCC/C=C/C=C\C=O | inactive
C=CC(=O)OCCCCCCCC(C)C | inactive
CCCCCCCCCCCCCC(=O)OC(C)C | inactive
CC=CC(=O)OCC(C)C | inactive
CCCCOCCOCCOC(C)=O | inactive
CC(C)c1cccc(C(C)C)c1N | inactive
CC1CCC(C(C)(C)S)C(=O)C1 (stereo not given) | inactive
CC12CCC(CC1)C(C)(C)O2 | inactive
O=C(O)c1ccc2c(c1)C(=O)OC2=O | inactive
CC1(C)CC(O)CC(C)(C)N1[O] | inactive
COC(C=C(C)CCC=C(C)C)OC | inactive
CC(C)(C)N | inactive
CC(CCC(=O)O)(c1ccc(O)cc1)c1ccc(O)cc1 | inactive
CCCCc1ccc(Cl)cc1 | inactive
CCCCCCCC(=O)OCC | inactive
CC(CC(C)C)=NO | inactive
CC(C)c1ccc2ncccc2c1 | inactive
CCCCCCCC(=O)OCC(COC(=O)CCCCCCC)OC(=O)CCCCCCC | inactive

SMILES | outcome
CC(=O)OCC=C(C)C | inactive
CC(C)=CCCC(C)=CC#N | inactive
CCCCCCCCCCCCC | inactive
CC1OC(=O)C(C)OC1=O (stereo not given) | inactive
Cc1cc(C)n(CO)n1 | inactive
N=C1C=CC(=C(c2ccc(N)cc2)c2ccc(N)cc2)C=C1 | inactive
Cc1cc(C)c(C=O)c(C)c1 | inactive
O=C(O)/C=C/c1ccccc1 | inactive
CC(C)CO | inactive
CCCCCCCCCC(C)=O | inactive
Cc1cc(=O)[nH]c(=O)[nH]1 | inactive
CCCCCCCCCCCC(=O)N(C)CC(=O)O | inactive
CC1CCC(=O)C1=O (stereo not given) | inactive
CC(C)(C)C1CCC(=O)CC1 | inactive
CCCCC(=O)O | inactive
Nc1ccc(C(=O)O)cc1 | inactive
C=CC(=O)OCCCCCCCCCC | inactive
CCCCC(CC)COS(=O)(=O)O (stereo not given) | inactive
CC1=CCC2CC1C2(C)C (stereo not given) | inactive
CCOC(=O)CC(=O)c1ccccc1 | inactive
